From PubChem BioAssay (NCI)
The panel holds about 79,000 compounds, 15% with a hit somewhere; the sample as a whole holds those more often. Activity calls are given as the source filed them. Rule as the data show it: active = growth inhibition above about 70%; inactive = the rest.

Key:
[1] = NCI Yeast Anticancer Drug Screen. Data for the rad52 strain (AID 147);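 also: 0% = growth of vehicle-treated control cultures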; conditions: S. cerevisiae rad52 mutant growth inhibition, active compounds read high
Outline: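 Compounds are applied to a genetically defined yeast strain lacking normal DNA damage repair, and inhibition of growth is expressed relative to cultures given vehicle only.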

[2] = NCI Yeast Anticancer Drug Screen. Data for the wt1 strain (AID 149);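 also: 0% = growth of vehicle-treated wt1 cultures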; conditions: S. cerevisiae wt1 strain (SPY 50644) growth inhibition, active compounds read high
Outline: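 wt1 strain grown with compound or vehicle; inhibition taken from the growth difference.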

[3] = NCI Yeast Anticancer Drug Screen. Data for the rad50EPP+ strain (AID 151);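 also: 0% = growth of vehicle-treated control cultures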; conditions: S. cerevisiae rad50 mutant strain, active compounds read high
Outline: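 Compounds were applied to the rad50EPP+ yeast strain, which bears a defined DNA repair alteration, and growth inhibition was determined relative to vehicle-treated cultures.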

[4] = NCI Yeast Anticancer Drug Screen. Data for the rad50 strain (AID 155);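 also: 0% = growth of vehicle-only cultures of the same strain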; conditions: S. cerevisiae rad50 strain growth inhibition, active compounds read high
Outline: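 DNA repair mutant yeast, compound exposure, growth read-out; inhibition is taken relative to vehicle.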

[5] = NCI Yeast Anticancer Drug Screen. Data for the mec2-1 strain (AID 157); conditions: S. cerevisiae mec2-1 strain, active compounds read high
Outline: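 Strain: mec2-1 (DNA repair/cell cycle alteration). Compound exposure, then growth measured; inhibition expressed relative to vehicle.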

[6] = NCI Yeast Anticancer Drug Screen. Data for the rad14 strain (AID 159);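 also: 0% = growth of vehicle-treated control cultures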; conditions: S. cerevisiae rad14 strain growth inhibition, active compounds read high
Outline: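 DNA repair-defective yeast, compound-exposed; % growth inhibition derived by comparison with vehicle-treated controls.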

[7] = NCI Yeast Anticancer Drug Screen. Data for the sgs1 mgt1 strain (AID 161);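 also: 0% = growth of cultures given vehicle only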; conditions: S. cerevisiae sgs1 mgt1 strain, active compounds read high
Outline: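 Mutant yeast exposed to compound; growth scored against vehicle-only wells.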

[8] = NCI Yeast Anticancer Drug Screen. Data for the CLN2oe strain (AID 163);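 also: 0% = growth of vehicle-only control cultures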; conditions: S. cerevisiae CLN2oe strain, active compounds read high
Outline: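 Growth of a genetically modified yeast strain is measured after compound exposure and compared with cultures given vehicle alone.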

[9] = NCI Yeast Anticancer Drug Screen. Data for the cln2 rad14 strain (AID 165);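 also: 0% = growth equal to vehicle treated cultures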; conditions: S. cerevisiae cln2 rad14 strain, active compounds read high
Outline: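 Compounds are applied to the cln2 rad14 yeast strain, and growth is then compared with that of vehicle-treated cultures to give inhibition.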

[10] = NCI Yeast Anticancer Drug Screen. Data for the bub3 strain (AID 167); conditions: S. cerevisiae bub3 mutant strain, active compounds read high
Outline: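 In this screen, a yeast mutant lacking normal mitotic checkpoint function is challenged with compound. Relative growth versus vehicle gives the inhibition value.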

[11] = NCI Yeast Anticancer Drug Screen. Data for the wt2 strain (AID 169);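 also: 0% = growth of vehicle-treated yeast cultures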; conditions: S. cerevisiae wt2 strain growth inhibition, active compounds read high
Outline: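 This strain belongs to a panel of yeast strains with defined genetic alterations in DNA damage repair or cell cycle control. Compounds are applied, and growth inhibition is measured against vehicle-treated cultures.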

[12] = NCI Yeast Anticancer Drug Screen. Data for the mlh1 strain (AID 171);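 also: 0% = growth of vehicle-treated control cultures of the same strain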; conditions: S. cerevisiae mlh1 strain growth inhibition, active compounds read high
Outline: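 Growth of the mutant yeast strain after compound exposure, expressed as inhibition relative to vehicle-only controls.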

[13] = NCI Yeast Anticancer Drug Screen. Data for the sgs1 strain (AID 173);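 also: 0% = growth of vehicle-only control cultures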; conditions: S. cerevisiae sgs1 mutant, active compounds read high
Outline: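 Growth of a yeast strain bearing a defined genetic alteration is measured after compound treatment. Inhibition is expressed relative to vehicle-only controls.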

[14] = NCI Yeast Anticancer Drug Screen. Data for the mlh1 rad18 strain (AID 175); conditions: S. cerevisiae mlh1 rad18 strain growth inhibition, active compounds read high
Outline: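 Read-out is yeast growth inhibition, calculated against vehicle-only controls. The compound was applied to a strain engineered with DNA damage repair alterations.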

[15] = NCI Yeast Anticancer Drug Screen. Data for the rad18 strain (AID 177); conditions: S. cerevisiae rad18 mutant growth inhibition, active compounds read high
Outline: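 Growth of the mutant yeast strain after compound exposure, normalised to vehicle-only cultures.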

[16] = at 5.0 µM (retest, dose inferred, filed as 0.5)
[17] = at 50.0 µM (retest, dose inferred, filed as 5.0)

Measured: growth inhibition

CSC(=S)Nc1cccc(C)n1
inactive: [1]; at 1.2 µM -6% | [1]; at 3.7 µM -5% | [1]; at 11.0 µM -3% | [1]; at 33.0 µM 23% | [1]; at 100.0 µM 63% | [2]; at 1.2 µM -35% | [2]; at 3.7 µM -24% | [2]; at 11.0 µM -25% | [2]; at 33.0 µM -15% | [2]; at 100.0 µM 3% | [3]; at 1.2 µM -15% | [3]; at 3.7 µM -19% | [3]; at 11.0 µM -27% | [3]; at 33.0 µM -24% | [3]; at 100.0 µM 68% | [4]; at 1.2 µM -25% | [4]; at 3.7 µM -4% | [4]; at 11.0 µM -11% | [4]; at 33.0 µM 28% | [4]; at 50.0 µM 41.8% | [5]; at 1.2 µM -61% | [5]; at 3.7 µM -61% | [5]; at 11.0 µM -58% | [5]; at 33.0 µM -36% | [5]; at 50.0 µM 31.6% | [5]; at 100.0 µM 34% | [6]; at 1.2 µM -19% | [6]; at 3.7 µM -15% | [6]; at 11.0 µM 9% | [6]; at 33.0 µM 2% | [6]; at 100.0 µM 50% | [7]; [16] -18% | [7]; [17] 29% | [7]; at 50.0 µM 45% | [8]; at 1.2 µM -24% | [8]; at 3.7 µM -8% | [8]; at 11.0 µM -13% | [8]; at 33.0 µM 12% | [8]; at 100.0 µM 24% | [9]; [16] 9% | [9]; [17] 65% | [9]; at 50.0 µM 38.2% | [10]; at 1.2 µM -9% | [10]; at 3.7 µM -16% | [10]; [16] 39% | [10]; at 11.0 µM -3% | [10]; at 33.0 µM 15% | [10]; [17] 63% | [10]; at 50.0 µM 54% | [11]; at 1.2 µM -29% | [11]; at 3.7 µM -30% | [11]; at 11.0 µM -31% | [11]; at 33.0 µM -10% | [11]; at 100.0 µM 31% | [12]; at 1.2 µM -42% | [12]; at 3.7 µM -40% | [12]; at 11.0 µM -35% | [12]; at 33.0 µM -12% | [12]; at 100.0 µM 66% | [13]; at 1.2 µM -47% | [13]; at 3.7 µM -49% | [13]; at 11.0 µM -32% | [13]; at 33.0 µM -6% | [13]; at 100.0 µM 62% | [14]; [16] 55% | [15]; at 1.2 µM -20% | [15]; at 3.7 µM -15% | [15]; at 11.0 µM -22% | [15]; at 33.0 µM 9% | [15]; at 100.0 µM 69%
active: [4]; [16] 88% | [4]; [17] 99% | [4]; at 100.0 µM 79% | [5]; [16] 70% | [5]; [17] 99% | [10]; at 100.0 µM 74% | [14]; [17] 99% | [14]; at 50.0 µM 70.1%

CC(C)=CC(=O)O[C@@H]1CC(C)(C)CC2C3=CCC4[C@]56CC[C@](O)(OC5)C(C)(C)C6CC[C@@]4(C)C3(C)CC[C@]21C(=O)O (stereo partly specified)
active: [1]; at 11.0 µM 80% | [1]; at 33.0 µM 93% | [1]; at 100.0 µM 92% | [2]; at 11.0 µM 85% | [2]; at 33.0 µM 93% | [2]; at 100.0 µM 92% | [4]; at 11.0 µM 75% | [4]; at 33.0 µM 94% | [4]; [17] 88% | [4]; at 50.0 µM 82.3% | [4]; at 100.0 µM 90% | [5]; at 33.0 µM 88% | [5]; [17] 87% | [5]; at 50.0 µM 83.2% | [5]; at 100.0 µM 89% | [6]; at 33.0 µM 78% | [6]; at 100.0 µM 84% | [7]; [17] 89% | [7]; at 50.0 µM 85.2% | [8]; at 11.0 µM 85% | [8]; at 33.0 µM 95% | [8]; at 100.0 µM 93% | [9]; [17] 92% | [9]; at 50.0 µM 79.3% | [10]; at 11.0 µM 81% | [10]; at 33.0 µM 92% | [10]; [17] 91% | [10]; at 50.0 µM 81.3% | [10]; at 100.0 µM 92% | [11]; at 33.0 µM 91% | [11]; at 100.0 µM 94% | [12]; at 33.0 µM 87% | [12]; at 100.0 µM 90% | [13]; at 11.0 µM 83% | [13]; at 33.0 µM 95% | [13]; at 100.0 µM 95% | [14]; [17] 90% | [14]; at 50.0 µM 78% | [15]; at 33.0 µM 95% | [15]; at 100.0 µM 94%
inactive: [1]; at 1.2 µM 2% | [1]; at 3.7 µM 37% | [2]; at 1.2 µM -23% | [2]; at 3.7 µM 44% | [3]; at 1.2 µM -9% | [3]; at 3.7 µM -1% | [3]; at 11.0 µM 7% | [3]; at 33.0 µM 14% | [3]; at 100.0 µM 6% | [4]; at 1.2 µM 1% | [4]; at 3.7 µM 36% | [4]; [16] 10% | [5]; at 1.2 µM -8% | [5]; at 3.7 µM 31% | [5]; [16] 27% | [5]; at 11.0 µM 69% | [6]; at 1.2 µM -15% | [6]; at 3.7 µM 2% | [6]; at 11.0 µM 44% | [7]; [16] 11% | [8]; at 1.2 µM -5% | [8]; at 3.7 µM 54% | [9]; [16] 33% | [10]; at 1.2 µM -18% | [10]; at 3.7 µM 27% | [10]; [16] 25% | [11]; at 1.2 µM -11% | [11]; at 3.7 µM 18% | [11]; at 11.0 µM 61% | [12]; at 1.2 µM -13% | [12]; at 3.7 µM 21% | [12]; at 11.0 µM 58% | [13]; at 1.2 µM -3% | [13]; at 3.7 µM 46% | [14]; [16] -11% | [15]; at 1.2 µM 9% | [15]; at 3.7 µM 42% | [15]; at 11.0 µM 36%
